Our source for the growth values is PubChem BioAssay (NCI).

Holding throughout (experiment): NCI-60 one-dose screen, 48 h (100 = growth as untreated, 0 = no growth, -100 = all killed)
What all share (settings): 10 µM

The test system of assay [1] is NCI-H23 lung.
In assay [2] the test system is NCI-H322M lung.
Assay [3] concerns HOP-62 NSCLC.
The test system of assay [4] is HOP-92 NSCLC.
Assay [5] relates to A549/ATCC NSCLC.
Assay [6] relates to 786-0 renal.
Assay [7] concerns NCI-H460 lung.
For assay [8], the system named is NCI-H522 lung.
Assay [9] has as its system COLO 205 colon.
For assay [10], the system named is NCI-H226 lung.

Compounds without any hit were thinned out: in the full panel of roughly 83,000, 20% have a hit.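 Interpretation: 100, growth as untreated; towards 0, rising growth inhibition; 0, no net growth; 0 to -100, cell death. Compounds scoring below 10 were considered active.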 Unmarked numbers belong to inactive results. Calls of active or inactive are those of the source.

Consider `NC(=Nc1ccc(OCCCCCCCCn2ccnn2)cc1)c1ccccc1`, for which the growth in [1] is 20.1%; in [2], 60.3%; in assay [3], 18.2%; in assay [4], 74.2%; in assay [5], 24.4%; in assay [6], 45.7%.
Turning to `O=C1Nc2ccc(Cl)cc2/C1=C/c1cccc(OCc2ccccn2)c1`, the growth in assay [1] is 15.4%; in assay [3], 52.1%; in [7], -16.2% (active); in assay [4] it was -6.11% (active); in assay [8] it was -75.5% (active); in assay [5], 40.1%. Further, the results for the growth in assay [6] and in assay [9] were -14.4% (active) and -45.9% (active), respectively.
As for `COc1cccc(C(N)=Nc2ccc(OCCCCCCn3cncn3)cc2)c1`, the growth is 21.1% in assay [1]; 60.5% in assay [2]; 20.7% in [3]; 28.1% in assay [7]; 79.3% in assay [4]; -2.45% (active) in assay [8]. In addition, the growth in assay [6] is 40.9%.
For `COc1ccc(/C(CSc2nnc(-c3c[nH]c4ccccc34)n2-c2ccccc2)=N/O)cc1`, the growth is 41.6% in assay [1]; 36.4% in assay [2]; 45% in [3]; 17.3% in [7]; 28.2% in assay [4]; 36.5% in assay [8]. For the same compound, the growth in assay [5] was 34.2%; in assay [6], 59.7%; in assay [9], 36.3%.
Take `COC[C@@H](CC(C)C)N=C1NC(=O)/C(=C/c2ccc3ncsc3c2)N1`: the growth was -10.5% (active) in [1]; 15.8% in [2]; 3.81% (active) in assay [3]; 7.24% (active) in assay [7]; 3.44% (active) in assay [4]; -3.68% (active) in [8]. Further, the growth in assay [6] was 23.5%; in assay [9], -11.8% (active).
For the compound `S=c1nc(-c2ccccc2)cc(-c2cc3ccccc3nc2Cl)[nH]1`, the growth in [1] was 78.5%; in assay [3], 72.7%; in assay [7], 90.4%; in assay [4], 75.9%; in [8] it was 57.8%; in assay [5], 86.1%. For the same compound, the values for the growth in [6] and in [9] were 90.5% and 96.3%, respectively.
Regarding `CN1CCN(Cc2ccc(C(=O)Nc3cccc(Nc4ccc5cc(O)ccc5n4)c3)cc2C(F)(F)F)CC1`, the growth in assay [10] was 26.5%; in [2] it was -28.9% (active); in assay [3], -66.5% (active); in assay [7], -74.6% (active); in assay [4] it was -46.2% (active); in assay [8], -68.8% (active). The results for the growth in assay [5], in [6] and in [9] were -11.5% (active), -47% (active) and -85.4% (active), respectively.
Consider `O=C(NCCCCC(c1ccc(F)cc1)c1ccc(F)cc1)NCCCc1cccnc1`, for which the growth is 41.2% in assay [10]; 64.8% in assay [2]; 56.2% in [3]; 28.8% in [7]; 19.4% in assay [4]; 16.8% in assay [8]. Moreover, the growth in [5] is 27.2%; in assay [6], 47.7%; in assay [9], -12.1% (active).
Turning to `COc1cc(/C=C/C(=O)c2ccc(S(=O)(=O)NCCNc3nc(Nc4ccc(F)cc4)nc(N(C)C)n3)cc2)cc(OC)c1OC`, the growth in assay [10] was -21.6% (active); in assay [2], 58.7%; in assay [7], 15.8%; in assay [4] it was 60.4%; in assay [8], 68%; in assay [5], 18.4%. Further, the growth in assay [6] was -64.2% (active); in assay [9], -50.8% (active).
With `COc1ccc2nc(Nc3cccc(NC(=O)c4ccc(CN5CCN(C)CC5)c(C(F)(F)F)c4)c3)ccc2c1`, the growth in assay [10] is -46.9% (active); in assay [2] it was -64% (active); in [3], -77.6% (active); in [7] it was -84.5% (active); in assay [4] it was -57% (active); in assay [8], -85.7% (active). The growth in [5] is -54.7% (active); in assay [6], -55.3% (active); in [9], -90.3% (active).
Consider `COc1ccc2[nH]cc(/C=N/Nc3ccc(Br)cn3)c2c1`, for which the growth was 40% in assay [10]; 43.8% in assay [2]; 45.8% in [3]; 16.2% in [7]; -24.5% (active) in assay [4]; 38.5% in assay [8]. Moreover, the figures for the growth in assay [5], in [6] and in [9] were 23%, -3.93% (active) and 37.4%, respectively.
For `CC1=C2C(=C[C@@](C)(CO)[C@@H]2O)/C(=N\N)[C@](C)(O)C12CC2`, the growth in assay [10] is -41.2% (active); in assay [2], -11.9% (active); in [3], -27% (active); in assay [7] it was -6.47% (active); in assay [4], -22.6% (active); in [8] it was -62.4% (active). Besides, the growth is 5.73% (active) in assay [5], 6.59% (active) in assay [6] and -79.4% (active) in assay [9].
As to `COc1ccc(N(C)c2cc(C#N)nc3ccccc23)cc1/C=C/C(=O)NO`, the growth is -39% (active) in assay [10]; 0.0682% (active) in [2]; -48% (active) in assay [3]; 0.587% (active) in [7]; -12.2% (active) in assay [4]; -75.4% (active) in assay [8]. Moreover, the results for the growth in assay [5], in assay [6] and in assay [9] were 7.16% (active), -9.47% (active) and -34.2% (active), respectively.
Turning to `COc1ccc(C(=O)/C=C/c2cc(C(F)(F)F)cc(C(F)(F)F)c2)cc1S(N)(=O)=O`, the growth in assay [10] is -69.7% (active); in assay [2] it was -73.8% (active); in assay [3] it was -44.7% (active); in assay [7] it was -24% (active); in assay [4], -37.9% (active); in [8], -67.7% (active). Besides, the growth in [5] was -11.7% (active); in assay [6], -69.2% (active); in assay [9], -66.1% (active).
For the compound `CC(=O)C1=C(C)NC(SCC(=O)Nc2ccc(S(=O)(=O)Nc3cc(C)on3)cc2)=NC1c1ccccc1` (stereo unspecified), the growth is 117% in assay [10]; 102% in assay [2]; 105% in assay [3]; 98.3% in assay [7]; 132% in [4]; 100% in assay [8]. Besides, the results for the growth in assay [5], in assay [6] and in assay [9] were 99.1%, 102% and 122%, respectively.
